Laboratory results from PubChem BioAssay AID1259354 (Paczesny and Yang Labs, IUPUI and University of Michigan, 2018).
In all, about 78,000 compounds went through this assay and about 1,800 (2.3%) were called active. Inconclusive results (about 27%) are left out. Rule as the data show it: active = inhibition above about 30%; inconclusive = mostly about 10% to 28%; inactive = weaker than that. Only a selection was taken, and actives are over-represented in it overall.

Target: Interleukin-1 receptor-like 1 (Homo sapiens) (UniProt Q01638)
Sequence (Q01638 whole entry, looked up): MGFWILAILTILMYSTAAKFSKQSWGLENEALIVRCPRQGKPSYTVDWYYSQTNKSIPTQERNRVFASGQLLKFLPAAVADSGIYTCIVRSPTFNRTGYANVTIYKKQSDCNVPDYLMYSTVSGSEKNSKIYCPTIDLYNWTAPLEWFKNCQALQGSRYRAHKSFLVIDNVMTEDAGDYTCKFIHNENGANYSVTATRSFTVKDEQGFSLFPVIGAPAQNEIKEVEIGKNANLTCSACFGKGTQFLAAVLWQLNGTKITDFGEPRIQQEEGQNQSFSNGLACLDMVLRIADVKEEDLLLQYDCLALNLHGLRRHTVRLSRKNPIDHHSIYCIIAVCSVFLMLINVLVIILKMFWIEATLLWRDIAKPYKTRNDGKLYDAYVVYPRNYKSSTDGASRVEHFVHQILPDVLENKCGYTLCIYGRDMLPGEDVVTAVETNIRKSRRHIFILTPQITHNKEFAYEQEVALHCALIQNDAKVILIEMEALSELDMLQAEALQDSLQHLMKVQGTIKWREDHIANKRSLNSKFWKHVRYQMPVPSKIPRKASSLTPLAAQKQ
Assay: blocks human ST2 binding to IL-33, primary screen, biochemical, AlphaLISA (AID 1259354)
Conditions: AlphaLISA ST2-Fc/biotin-IL-33 interaction, 1 h; at 17 µM, hits give high values

| SMILES | inhibition |
| --- | --- |
| CCN(CC)c1ccc([N+](=O)[O-])c2cccnc12 | 56% (active) |
| C/C=C(\C)CN1CCC2(CCNCC2)C1 | inactive |
| CCN(CC)CCNc1ccc([N+](=O)[O-])c2cccnc12 | inactive |
| CCOC(=O)C1C2NC(=O)N(c3cccc(C)c3)C1(C)Oc1c(OC)cccc12 (stereo not given) | inactive |
| COc1cc(CN2CCN(Cc3ccccc3)CC2)cc(I)c1O | inactive |
